The text below walks through data of PubChem BioAssay (NCATS).

The structures appear in SMILES notation. Results filed as inconclusive are left out. Calls of active or inactive are those of the source. Unless noted, the call rests on the fitted dose curve; in most records, active means well fitted curve in the direction sought with a large enough effect; inconclusive means small, poorly fitted or top-dose-only effect, or another doubt; inactive means no such curve, though single readings can be large; an effect the other way counts as inactive or inconclusive.

Assay [1] in a line: qHTS of pediatric cancer cell lines to identify multiple opportunities for drug repurposing: Primary screen for TC32 cells (AID 1347089). Further: nearly all actives have a fitted effect of over 60% in size. Further: potency means the concentration at half of the fitted maximal effect. Particulars: TC32 Ewing sarcoma viability, CellTiter-Glo luminescence, 48 h; series mostly up to 45.8 µM. The procedure, abridged:
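Luminescent CellTiter-Glo read-out of metabolically active TC32 cells after 48 h compound exposure. Primary: MIPE 11-point, 0.78 nM–46 µM; NPC 8-point, 0.59 nM–46 µM. Confirmatory: 11-point dilutions.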
(Quantitative high-throughput screening tests each substance at several concentrations.)

Assay [2] is described as follows: qHTS of pediatric cancer cell lines to identify multiple opportunities for drug repurposing: Primary screen for A673 cells (AID 1347092). Further: nearly all actives have a fitted effect of over 45% in size. Further: potency means the concentration at half of the fitted maximal effect. The conditions noted are these: A673 Ewing sarcoma viability, CellTiter-Glo ATP luminescence, 48 h; series mostly up to 46 µM. The procedure, abridged: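 A673 cells (500-1,000 cells/well in growth media) were pre-incubated 5 h at 37 degrees C, then exposed to compounds for 48 h. Viability was read as CellTiter-Glo luminescence; concentration-response curves came directly from the primary screen.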

Assay [3] in a line: qHTS of pediatric cancer cell lines to identify multiple opportunities for drug repurposing: Primary screen for BT-37 cells (AID 1347094). Further: potency means the concentration at half of the fitted maximal effect. Particulars: BT-37 viability, CellTiter-Glo luminescence, 48 h; series mostly up to 57.3 µM. The procedure, abridged: (§1)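 Primary screen of approved and investigational compounds on cells in growth media at 37 degrees C, 5% CO2. MIPE set at 11-point and NPC set at 8-point dilutions; viability scored by ATP-based luminescence at 48 hours.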

A short description of assay [4]: qHTS of pediatric cancer cell lines to identify multiple opportunities for drug repurposing: Primary screen for U-2 OS cells (AID 1347096). Further: nearly all actives have a fitted effect of over 50% in size. Further: potency means the concentration at half of the fitted maximal effect. The conditions noted are these: U-2 OS viability, CellTiter-Glo luminescence, 48 h; series mostly up to 46 µM. The procedure, abridged: (§2)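 Viability after 48 h compound treatment at 37C, 500-1,000 cells/well, read as ATP luminescence with CellTiter-Glo. Primary screens used 11-point (MIPE, 0.78 nM-46 µM) or 8-point (NPC, 0.59 nM-46 µM) final concentrations; follow-up screens used 11-point dilutions.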

Assay [5] in a line: qHTS of pediatric cancer cell lines to identify multiple opportunities for drug repurposing: Primary screen for NB1643 cells (AID 1347099). Further: nearly all actives have a fitted effect of over 50% in size. Further: potency means the concentration at half of the fitted maximal effect. Particulars: NB1643 neuroblastoma viability, CellTiter-Glo luminescence, 48 h; series mostly up to 46 µM. The procedure, abridged:
as §1

The nature of assay [6]: qHTS of pediatric cancer cell lines to identify multiple opportunities for drug repurposing: Primary screen for BT-12 cells (AID 1347101). Further: potency means the concentration at half of the fitted maximal effect; nearly all actives have a fitted effect of over 25% in size. The conditions noted are these: BT-12 viability, CellTiter-Glo luminescence, 48 h; series mostly up to 57.3 µM. The procedure, abridged:
(§3)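 Cells (500-1,000/well) rested 5 h, then received compounds for 48 h; metabolically active cells were measured by CellTiter-Glo luminescence. Final concentrations spanned up to 46 µM (MIPE, 11-point) or 0.59 nM-46 µM (NPC, 8-point) in primary screens, 11-point in follow-ups.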

Assay [7] is described as follows: qHTS of pediatric cancer cell lines to identify multiple opportunities for drug repurposing: Primary screen for Rh18 cells (AID 1347102). Further: nearly all actives have a fitted effect of over 65% in size. Further: potency means the concentration at half of the fitted maximal effect. Particulars: Rh18 rhabdomyosarcoma viability, CellTiter-Glo luminescence, 48 h; series mostly up to 46 µM. The procedure, abridged: as §2
Assay [8] can be described thus: qHTS for Inhibitors of the Functional Ribonucleoprotein Complex (vRNP) of Lassa (LASV) Arenavirus: Viability assay - alamar blue signal for LASV Primary Screen (AID 1347083; calls by dose curve; tested in HEK293 reporter line; further: nearly all actives have a fitted effect of over 80% in size; further: potency means the concentration at half of the fitted maximal effect). The conditions noted are these: cell viability, alamar blue fluorescence (LASV minigenome counter-screen); series mostly up to 57.5 µM.
The nature of assay [9]: qHTS for Inhibitors of the Functional Ribonucleoprotein Complex (vRNP) of Lymphocytic Choriomeningitis Arenaviruses (LCMV): Viability assay - alamar blue signal for LCMV Primary Screen (AID 1347085; calls by dose curve; tested in HEK293 reporter line; further: nearly all actives have a fitted effect of over 80% in size; further: potency means the concentration at half of the fitted maximal effect). The conditions noted are these: alamar blue viability counter-screen, LCMV vRNP screen cells; series mostly up to 57.5 µM.
Assay [10] has as its target Nucleoprotein (Lymphocytic choriomeningitis virus (strain Armstrong)) (UniProt P09992). Briefly: qHTS for Inhibitors of the Functional Ribonucleoprotein Complex (vRNP) of Lymphocytic Choriomeningitis Arenaviruses (LCMV): LCMV Primary Screen - GLuc reporter signal (AID 1347086; calls by dose curve; further: nearly all actives have a fitted effect of over 70% in size; further: potency means the concentration at half of the fitted maximal effect). The conditions noted are these: LCMV minigenome vRNP cell assay, Gaussia luciferase reporter; series mostly up to 57.5 µM.

Assay [11] in a line: qHTS for Inhibitors of the Functional Ribonucleoprotein Complex (vRNP) of Lassa (LASV) Arenavirus: LASV Primary Screen - GLuc reporter signal (AID 1347082; calls by dose curve; tested in HEK293 reporter line; further: nearly all actives have a fitted effect of over 60% in size). The conditions noted are these: LASV minigenome vRNP, Gaussia luciferase reporter; series mostly up to 57.5 µM.
The nature of assay [12]: qHTS of pediatric cancer cell lines to identify multiple opportunities for drug repurposing: Primary screen for DAOY cells (AID 1347090). Further: nearly all actives have a fitted effect of over 55% in size. Further: potency means the concentration at half of the fitted maximal effect. The conditions noted are these: DAOY medulloblastoma viability, CellTiter-Glo luminescence, 48 h; series mostly up to 46 µM. The procedure, abridged:
(§4)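 Viability measured as metabolically active cells via CellTiter-Glo luminescence following 48 hours of compound exposure, 11-point dilutions in confirmatory testing. 500-1,000 cells/well plated 5 hours before dosing; controls were DMSO and 2.3 µM bortezomib.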

Assay [13] is described as follows: qHTS of pediatric cancer cell lines to identify multiple opportunities for drug repurposing: Primary screen for SJ-GBM2 cells (AID 1347091). Further: potency means the concentration at half of the fitted maximal effect. The conditions noted are these: SJ-GBM2 viability, CellTiter-Glo luminescence, 48 h; series mostly up to 46 µM. The procedure, abridged: as §4
Assay [14] is described as follows: qHTS of pediatric cancer cell lines to identify multiple opportunities for drug repurposing: Primary screen for SK-N-MC cells (AID 1347093). Further: potency means the concentration at half of the fitted maximal effect. The conditions noted are these: SK-N-MC viability, CellTiter-Glo luminescence, 48 h; series mostly up to 46 µM. The procedure, abridged: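 Metabolically active cells were quantified by ATP-dependent luminescence (CellTiter-Glo, 15 min at room temperature) following 48 h treatment. Cells had been plated at 500-1,000 per well and settled for 5 h beforehand.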

Assay [15] in a line: qHTS of pediatric cancer cell lines to identify multiple opportunities for drug repurposing: Primary screen for Saos-2 cells (AID 1347097). Further: potency means the concentration at half of the fitted maximal effect; nearly all actives have a fitted effect of over 40% in size. The conditions noted are these: Saos-2 viability, CellTiter-Glo ATP luminescence, 48 h; series mostly up to 46 µM. The procedure, abridged: as §1
The nature of assay [16]: qHTS of pediatric cancer cell lines to identify multiple opportunities for drug repurposing: Primary screen for SK-N-SH cells (AID 1347098). Further: potency means the concentration at half of the fitted maximal effect; nearly all actives have a fitted effect of over 65% in size. Particulars: SK-N-SH viability, CellTiter-Glo luminescence, 48 h; series mostly up to 57 µM. The procedure, abridged: as §3
Assay [17] is described as follows: qHTS of pediatric cancer cell lines to identify multiple opportunities for drug repurposing: Primary screen for LAN-5 cells (AID 1347100). Further: potency means the concentration at half of the fitted maximal effect. The conditions noted are these: LAN-5 neuroblastoma viability, CellTiter-Glo luminescence, 48 h; series mostly up to 46 µM. The procedure, abridged: as §2
A short description of assay [18]: qHTS of pediatric cancer cell lines to identify multiple opportunities for drug repurposing: Primary screen for NB-EBc1 cells (AID 1347095). Further: potency means the concentration at half of the fitted maximal effect. Particulars: NB-EBc1 neuroblastoma viability, CellTiter-Glo luminescence, 48 h; series mostly up to 46 µM. The procedure, abridged: as §1

Sequence of Nucleoprotein (Lymphocytic choriomeningitis virus (strain Armstrong)) (P09992 whole entry, looked up): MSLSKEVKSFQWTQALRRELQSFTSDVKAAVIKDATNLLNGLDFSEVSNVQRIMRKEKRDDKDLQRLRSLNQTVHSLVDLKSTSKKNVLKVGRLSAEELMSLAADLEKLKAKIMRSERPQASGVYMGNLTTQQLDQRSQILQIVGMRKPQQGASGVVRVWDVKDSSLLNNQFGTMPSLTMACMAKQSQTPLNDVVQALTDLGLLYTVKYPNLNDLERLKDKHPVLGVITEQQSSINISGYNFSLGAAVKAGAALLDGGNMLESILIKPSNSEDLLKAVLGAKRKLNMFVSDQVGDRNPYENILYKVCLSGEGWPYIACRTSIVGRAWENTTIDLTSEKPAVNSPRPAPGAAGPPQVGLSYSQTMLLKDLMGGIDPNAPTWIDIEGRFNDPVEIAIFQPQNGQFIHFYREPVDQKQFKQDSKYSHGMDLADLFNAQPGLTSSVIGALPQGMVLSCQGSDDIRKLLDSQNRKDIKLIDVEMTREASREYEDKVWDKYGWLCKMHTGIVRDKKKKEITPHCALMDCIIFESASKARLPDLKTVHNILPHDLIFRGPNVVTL

As for `N#Cc1nn(-c2c(Cl)cc(C(F)(F)F)cc2Cl)c(N)c1S(=O)C(F)(F)F` (stereo unspecified), the Potency entry in [1], in assay [2], in [3], in assay [4], in assay [5] and in [7] was “inactive” in each case. The Potency in assay [6] is 12.3 µM (active).

As for `O=C1[C@H]2CCCC[C@H]2C(=O)N1CCCCN1CCN(c2nsc3ccccc23)CC1`, the Potency result in assay [8], in assay [9] and in assay [10] was “inactive” each time.

Turning to `COc1cc(CC(C)N)c(OC)cc1Br` (stereo unspecified), the Potency result in [11], in assay [10], in assay [12], in [13], in [4] and in assay [5] was “inactive” throughout. The Potency entry in assay [7] was “inactive”. For the same compound, the results for the Potency in assay [14] and in assay [15] were 44.9 µM (active) and 35.7 µM (active), respectively.

As for `Cc1nc2ccccc2n1Cc1ccc(Cl)cc1`, the Potency result in assay [9] is “inactive”.

For the compound `CCCCCCCCCCCCCCCC[n+]1ccccc1`, in assay [8], the Potency was 15.8 µM (active).

`COC(=O)Nc1nc2ccc(S(=O)c3ccccc3)cc2[nH]1` (stereo unspecified): the Potency entry in [11] and in [10] was “inactive” throughout.

Regarding `Clc1ccc(CSC(Cn2ccnc2)c2ccc(Cl)cc2Cl)cc1` (stereo unspecified), the Potency result in [9] and in assay [10] was “inactive” in each case. For the same compound, the Potency is 26.6 µM (active) in [2], 33.5 µM (active) in assay [14] and 34.4 µM (active) in assay [16].

With `COC(=O)c1nc(Cl)c(Cl)nc1N`, the Potency result in assay [9] is “inactive”.

For `CC[C@]1(O)CC[C@H]2[C@@H]3CCC4=CCCC[C@@H]4[C@H]3CC[C@@]21C`, the Potency result in assay [11], in [10], in assay [3], in [4], in assay [5] and in assay [17] was “inactive” in each case.

For `Oc1c(Cl)cc(Cl)c(Cl)c1Cc1c(O)c(Cl)cc(Cl)c1Cl`, the Potency result in assay [9] was “inactive”.

`CN(C)C(=S)SSC(=S)N(C)C`: the Potency was 4.19 µM (active) in [1]; 0.168 µM (active) in assay [12]; 0.211 µM (active) in assay [2]; 0.188 µM (active) in [14]; 0.872 µM (active) in assay [3]; 9.44 µM (active) in [18]. Also, the Potency in assay [4] is 0.266 µM (active); in [15] it was 0.133 µM (active); in [16] it was 0.244 µM (active); in assay [5], 0.531 µM (active); in [17], 0.266 µM (active); in [6], 0.246 µM (active). Further, in assay [7], the Potency is 0.15 µM (active).

Consider `CCO[C@H]1O[C@@H]2OC3(C)CC[C@H]4[C@H](C)CC[C@@H]([C@H]1C)[C@@]24OO3`, for which the Potency result in assay [11], in assay [1], in assay [12], in assay [13], in assay [2] and in assay [3] was “inactive” throughout. In addition, the Potency result in [4] and in assay [7] was “inactive” throughout. Moreover, the Potency in assay [14] is 4.73 µM (active).

With `C[C@H](N)[C@H](O)c1ccc(O)c(O)c1`, the Potency result in assay [11], in assay [1], in [12], in assay [13], in [3] and in assay [4] was “inactive” each time. Also, the Potency entry in assay [7] was “inactive”. Moreover, in assay [17], the Potency was 26.6 µM (active).

In the case of `COc1ccc(-c2nc3ccc(C4=NNC(=O)CC4C)cc3[nH]2)cc1` (stereo unspecified), the Potency result in assay [11] and in assay [10] was “inactive” in each case.

Consider `C[C@@H]1C[C@H]2[C@@H]3CCC4=CC(=O)C=C[C@]4(C)[C@@]3(Cl)[C@@H](O)C[C@]2(C)[C@@]1(OC(=O)c1ccco1)C(=O)CCl`, for which the Potency result in assay [10] was “inactive”.

`O=C(Nc1ccc(Cl)cc1)Nc1ccc(Cl)c(C(F)(F)F)c1`: the Potency in [9] is 14.1 µM (active).

Regarding `Cc1cc(C2CCCCC2)n(O)c(=O)c1`, the Potency result in [10] was “inactive”.

For `COc1cccc2c1C(=O)c1c(O)c3c(c(O)c1C2=O)C[C@@](O)(C(C)=O)C[C@@H]3O[C@H]1C[C@H](N)[C@H](O)[C@H](C)O1`, the Potency in assay [8] is 0.891 µM (active); in assay [9], 0.355 µM (active).

Take `CC[N+](CC)(CC)CCOc1ccc(/C=C/c2ccccc2)cc1`: the Potency result in [9] and in [10] was “inactive” each time.

As to `CC[n+]1c(-c2ccccc2)c2cc(N)ccc2c2ccc(N)cc21`, the Potency in [1] is 8.36 µM (active); in [12], 0.841 µM (active); in assay [13] it was 2.66 µM (active); in assay [2], 3.35 µM (active); in assay [14] it was 2.11 µM (active); in assay [3] it was 2.46 µM (active). Besides, the Potency in assay [15] is 13.3 µM (active); in assay [16] it was 7.7 µM (active); in assay [17], 0.944 µM (active); in [7], 11.9 µM (active).

For `Nc1c2ccccc2nc2ccccc12`, the Potency in assay [9] was 14.1 µM (active).

Turning to `CO[C@@H]1[C@@H](OC)[C@H](C)[C@@](O)(CC(=O)O)O[C@H]1[C@H](C)[C@H]1O[C@@]2(CC[C@@](C)([C@H]3CC[C@@](C)([C@@H]4O[C@@H]([C@H]5O[C@](C)(O)[C@H](C)C[C@@H]5C)C[C@@H]4OC4C[C@H](OC)[C@@H](OC)[C@H](C)O4)O3)O2)C[C@H](O)[C@H]1C` (stereo partly specified), the Potency in assay [9] is 2 µM (active); in assay [10], 0.562 µM (active).

`Cc1cc2nc3ccc(=[N+](C)C)cc-3sc2cc1N`: the Potency in assay [10] is 6.31 µM (active).

As to `CCCCCN=C(N)N/N=C/c1c[nH]c2ccc(OC)cc12`, the Potency entry in assay [8] is “inactive”.

On to `Cc1ccc([N+](=O)[O-])[c]2c1[O][Hg]2`, for which the Potency in assay [1] is 0.264 µM (active); in assay [12] it was 1.06 µM (active); in assay [2], 0.0531 µM (active); in [14], 0.0944 µM (active); in [3] it was 1.55 µM (active); in assay [4], 2.66 µM (active). In addition, the Potency is 0.106 µM (active) in assay [15]; 1.09 µM (active) in assay [16]; 0.596 µM (active) in assay [5]; 2.76 µM (active) in assay [6]; 1.5 µM (active) in assay [7].
